According to PubChem BioAssay (NCATS):
Several values for one entry are separate records, joined by “and”; a condition that tells them apart may be missing. Identical values can stand only once. Records with an inconclusive call do not appear. Activity calls are given as the source filed them. Calls follow the shape of the dose curve; as a rule, active = well fitted curve in the direction sought with a large enough effect; inconclusive = small, poorly fitted or top-dose-only effect, or another doubt; inactive = no such curve, though single readings can be large; an effect the other way counts as inactive or inconclusive.

How the values were obtained:
[1] = biological target: Cellular tumor antigen p53 (Homo sapiens) (UniProt P04637); experiment: Primary qHTS for small molecule compounds that upregulate eGFP-tagged delta133p53alpha (in N-terminal) cells. (AID 2060322); details: NCI-H358 eGFP-delta133p53alpha fluorescence, 24 h; activation: active compounds read high;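 also: 0% = DMSO vehicle and 100% = reference activator; nearly all actives have a fitted effect of over 75% in size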
Sequence of Cellular tumor antigen p53 (Homo sapiens) (P04637 whole entry, looked up): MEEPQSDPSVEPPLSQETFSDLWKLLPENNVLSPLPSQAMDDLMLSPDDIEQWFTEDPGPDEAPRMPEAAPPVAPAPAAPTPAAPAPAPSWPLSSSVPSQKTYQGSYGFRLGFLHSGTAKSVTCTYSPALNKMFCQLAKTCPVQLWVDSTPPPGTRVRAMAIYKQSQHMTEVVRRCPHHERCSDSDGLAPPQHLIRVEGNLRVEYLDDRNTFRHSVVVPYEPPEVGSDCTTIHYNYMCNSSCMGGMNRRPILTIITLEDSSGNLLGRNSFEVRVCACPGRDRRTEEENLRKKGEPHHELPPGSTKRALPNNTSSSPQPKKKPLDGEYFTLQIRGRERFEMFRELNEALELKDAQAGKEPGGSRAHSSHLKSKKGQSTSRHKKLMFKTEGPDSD
Procedure, shortened: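 NCI-H358 cells pre-induced 24 h with 10 ng/ml doxycycline to express N-terminal eGFP-delta133p53alpha, then dosed 24 h at 37C without doxycycline; fixed, Hoechst-stained, GFP intensity by laser scanning cytometry, normalized to DMSO (0%) and 57.5 uM 5-azacytidine (100%).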

[2] = biological target: Aldehyde dehydrogenase, mitochondrial (Homo sapiens) (UniProt P05091); experiment: qHTS for Inhibitors of the Aldehyde Dehydrogenase Family (ALDH2) Primary screen (AID 2061308); details: ALDH2 enzyme inhibition qHTS, 1536-well; series mostly up to 56 µM; also: nearly all actives have a fitted effect of over 55% in size; also: potency is read from the fitted curve at half-maximal effect
[3] = biological target: Retinaldehyde dehydrogenase 3 (Homo sapiens) (UniProt P47895); experiment: qHTS for Inhibitors of the Aldehyde Dehydrogenase Family (ALDH1A3) Validation screen (AID 2061312); details: ALDH1A3 enzyme inhibition qHTS validation, fluorescence; series mostly up to 84.7 µM; also: nearly all actives have a fitted effect of over 45% in size; also: potency is read from the fitted curve at half-maximal effect
[4] = biological target: Retinaldehyde dehydrogenase 3 (Homo sapiens) (UniProt P47895); experiment: qHTS for Inhibitors of the Aldehyde Dehydrogenase Family (ALDH1A3) Primary screen (AID 2061315); details: ALDH inhibition qHTS; series mostly up to 56 µM; also: potency is read from the fitted curve at half-maximal effect
[5] = biological target: Retinaldehyde dehydrogenase 3 (Homo sapiens) (UniProt P47895); experiment: qHTS for Inhibitors of the Aldehyde Dehydrogenase Family (ALDH1A3) Confirmatory screens (AID 2061311); details: ALDH inhibition qHTS; series mostly up to 46 µM; also: potency is read from the fitted curve at half-maximal effect; nearly all actives have a fitted effect of over 60% in size
[6] = biological target: Retinal dehydrogenase 2 (Homo sapiens) (UniProt O94788); experiment: qHTS for Inhibitors of the Aldehyde Dehydrogenase Family (ALDH1A2) Confirmation screens (AID 2061314); details: ALDH1A2 enzyme inhibition qHTS confirmation; series mostly up to 45.9 µM; also: potency is read from the fitted curve at half-maximal effect; nearly all actives have a fitted effect of over 65% in size
[7] = biological target: Aldehyde dehydrogenase 1A1 (Homo sapiens) (UniProt P00352); experiment: qHTS for Inhibitors of the Aldehyde Dehydrogenase Family (ALDH1A1) Confirmatory screens (AID 2061316); details: ALDH inhibition qHTS; series mostly up to 47.3 µM; also: potency is read from the fitted curve at half-maximal effect; nearly all actives have a fitted effect of over 65% in size

Cc1nc2ccccc2c(-c2ccc3c4c(ccnc24)CCO3)c1[C@H](OC(C)(C)C)C(=O)O
inactive: activation [1] 0.955% | Potency [2] | Potency [3] | Potency [4]

CNCCC(c1cccs1)c1ccc(O)c2ccccc12 (centres undefined)
inactive: activation [1] -7.67% | Potency [2]
active: Potency [5] 22.5 µM | Potency [4] 15.8 µM

CO/N=C(/C(=O)N[C@@H]1C(=O)N2C(C(=O)O)=C(CSC(=O)c3ccco3)CS[C@H]12)c1csc(N)n1
active: Potency [2] 17.8 µM | Potency [5] 7.12 µM | Potency [6] 28.3 µM | Potency [7] 5.65 µM
inactive: activation [1] -18.6% and -3.67% | Potency [4]

COc1cncc(C#Cc2ccccn2)c1
inactive: activation [1] 1.43% | Potency [2]
active: Potency [3] 22.4 µM

Cc1cccc(C#Cc2cc(F)cc(C#N)c2)n1
inactive: activation [1] -6.68% | Potency [2]
active: Potency [3] 5.62 µM

CCNC(=O)c1noc(-c2cc(Cl)c(O)cc2O)c1-c1ccc(OC)cc1
inactive: activation [1] -6.68% | Potency [2] | Potency [3] | Potency [4]

O=C(N[C@H](Cc1ccccc1)C(=O)O)c1sc2cc(F)ccc2c1Cl
inactive: activation [1] -9.55% | Potency [2] | Potency [3] | Potency [4]

COc1ccc(Cl)cc1[C@@]1(F)C(=O)Nc2cc(C(F)(F)F)ccc21
inactive: activation [1] 24.8% | Potency [2] | Potency [3] | Potency [4]

CC(=O)NCC1CN(c2ccc(-c3ccc(CNCc4cn[nH]n4)cc3)c(F)c2)C(=O)O1 (centres undefined)
inactive: activation [1] -4.77% | Potency [2]
active: Potency [3] 3.98 µM

O=C(NCCCc1ccccc1)C1CCC(CNS(=O)(=O)c2cccc3nsnc23)CC1 (centres undefined)
inactive: activation [1] -3.34% | Potency [2] | Potency [3] | Potency [4]

Cc1nnc(-c2ccc(-c3ccc(C(=O)Nc4ccc(O)c(N5CCN(C)CC5)c4)cc3)c(C)c2)o1
inactive: activation [1] -0.477% | Potency [2] | Potency [3]

Cc1ccc2nc(N)[nH]c(=O)c2c1Sc1ccncc1
inactive: activation [1] -10% and -17.7% | Potency [2] | Potency [4]
active: Potency [3] 7.94 µM

COc1ccc(C(=O)NCc2cc(C(C)C)no2)cc1OC1CCN(C)CC1
inactive: activation [1] 4.77% | Potency [2] | Potency [3] | Potency [4]

O=C(c1cc2c(cc1F)OC(c1ccc(F)cc1)(c1ccc(Cl)cc1Cl)O2)N1CCOCC1 (centres undefined)
inactive: activation [1] -4.3% | Potency [2] | Potency [3] | Potency [4]

COc1ccc(-c2cnc3ccc(NCc4ccc(S(N)(=O)=O)cc4)nn23)cc1OC
inactive: activation [1] 5.73% | Potency [2] | Potency [3] | Potency [4]

CCCCCCOC(=O)/N=C(\N)c1ccc(NCc2nc3cc(C(=O)N(CCC(=O)OCC)c4ccccn4)ccc3n2C)cc1
inactive: activation [1] -0.955% | Potency [2] | Potency [3] | Potency [4]

CCCCOC(=O)NC(=O)C1c2ccccc2Oc2ccccc21
inactive: activation [1] -11.5% | Potency [2] | Potency [3] | Potency [4]

O=C1CSc2ccccc2N1Cc1cccc(C(F)(F)F)c1
inactive: activation [1] 3.34% | Potency [2] | Potency [3] | Potency [4]

CC(C)C[C@@H](C(=O)N[C@@H](Cc1ccc(OCc2ccccc2)cc1)C(=O)NC(C)(C)C)N(C)Cc1ccc(C(C)(C)C)cc1
inactive: activation [1] -1.91% | Potency [2] | Potency [3] | Potency [4]

CCOc1nc2cccc(C(=O)O)c2n1Cc1ccc(-c2ccccc2-c2noc(=O)[nH]2)cc1
inactive: activation [1] 0.955% | Potency [2] | Potency [3] | Potency [4]

CN(C)c1nc(Cc2ccc(NC(=O)c3ccc4ccccc4c3)cc2)nc(Cl)c1CC(=O)O
inactive: activation [1] -3.03% and -7.64% | Potency [2] | Potency [3] | Potency [4]

COc1ccccc1Oc1c(NS(=O)(=O)c2ccc(C)cn2)nc(-c2ccncc2)nc1OC
inactive: activation [1] 20% | Potency [2] | Potency [3] | Potency [4]

CCCCNc1ccc(-c2ccc(CN3CCOCC3)cn2)c(NC2CCC(O)CC2)c1 (centres undefined)
inactive: activation [1] 1.91% | Potency [2] | Potency [3] | Potency [4]

COc1cc(C(=O)NCC2(N(C)C)CCCC2)cc(OC)c1OCc1ccccc1
inactive: activation [1] -8.11% | Potency [2] | Potency [3] | Potency [4]

CCOC(=O)COc1ccc2c(c1)C[C@@H](NC[C@H](O)c1cccc(Cl)c1)CC2
inactive: activation [1] 11.9% | Potency [2] | Potency [3] | Potency [4]

CCNC(=O)C1CC(F)(c2ccc(CN3CCCC3)c(F)c2)C1 (centres undefined)
inactive: activation [1] -9.07% | Potency [2] | Potency [3] | Potency [4]

CC(C)[C@@H]1C(=O)N(S(C)(=O)=O)[C@@H]2CCN(C(=O)/C=C/CN3CCCCC3)[C@H]21
inactive: activation [1] 8.11% | Potency [2] | Potency [3] | Potency [4]

O=C1N=C(N2CCOCC2)CN1c1ccc(Cl)cc1
inactive: activation [1] -6.21% | Potency [2] | Potency [3] | Potency [4]

O=C(NCCN1CCC(n2c(=O)[nH]c3ccccc32)CC1)c1cc2cc(F)ccc2[nH]1
inactive: activation [1] 23.9% | Potency [2] | Potency [3] | Potency [4]
